From PubChem BioAssay (EPA / NIEHS)
Active and inactive are the calls of the source. Rule for the calls: active = hit-call score of the fitted dose curve at least 0.9, where 1 is the maximum; inactive = score below 0.9.

What follows are compounds tested on TIMP metallopeptidase inhibitor 2 (TIMP2), TIMP2 (gene 7077) (assay: BSK_KF3CT_TIMP2: BioMAP Diversity Plus: KF3CT Assay for TIMP metallopeptidase inhibitor 2 (TIMP2) Biomarker Activity (AID 2283071)). Details: primary human keratinocytes with fibroblasts; actives raise or lower the signal.
Summary of the method: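 Measurements come from ELISA detection of TIMP-2 at 24 hours in a dosed human keratinocyte and foreskin fibroblast co-culture. DMSO serves as negative control and baseline.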
In the case of `Cc1c(-c2cccnc2)c2ccccc2n1CCCCC(=O)O`, the outcome is reported as “inactive”. With `CC[C@H]1CC[C@H](NCc2cc3c(cc2OC)[C@H]2C[C@H]2C(=O)N3C)[C@H](c2ccccc2)N1` the outcome was “inactive”. With `CCOCCOCCOCCO` the outcome was “inactive”. `Cn1c(=O)cc(Oc2ccc(F)cc2F)c2cnc(NCC(C)(C)O)nc21` was tested, and the outcome was “inactive”. For `CC[C@H](C)C(=O)O[C@H]1C[C@@H](C)C=C2C=C[C@H](C)[C@H](CC[C@@H]3C[C@@H](O)CC(=O)O3)[C@H]21`, the AC50 was 33.8 µM (active). For `CCN(C(=O)c1cc(C)cc(OC[C@H](C)Nc2ccncc2)c1)C(C)C`, the outcome was “inactive”. With `Cc1ccc(S(=O)(=O)O)cc1C` the outcome was “inactive”. With `CC(C)CCCCCCOC(=O)c1ccc(C(=O)OCCCCCCC(C)C)c(C(=O)OCCCCCCC(C)C)c1` the outcome was “inactive”. In the case of `O=C(O)CCN(C1(C(=O)NO)CCCC1)S(=O)(=O)c1ccc(Oc2ccc(F)cc2)cc1`, the outcome is reported as “inactive”. For `CC(C)CCCCCCCOC(=O)CCCCC(=O)OCCCCCCCC(C)C`, the outcome was “inactive”. In the case of `CNCc1ccc(NC(=O)c2c[nH]c3c2C(=O)CCC3)cc1`, the outcome is reported as “inactive”. With `Cc1ccc(N)cc1O` the outcome was “inactive”. In the case of `Cc1[nH]cnc1C[C@H]1CCc2c(C)c3ccccc3n2C1=O`, the outcome is reported as “inactive”. For `CCCCC(CC)COC(=O)c1ccc(C(=O)OCC(CC)CCCC)cc1` (stereo unspecified), the outcome was “inactive”. `CC(C)CC(C)(O)C#CC(C)(O)CC(C)C` (stereo unspecified) was tested, and the outcome was “inactive”. For `O=C(O)CC(O)C(=O)O` (stereo unspecified), the outcome was “inactive”. In the case of `COc1cccc(-c2ccc(/C=C\CN3CCCCCC3)cc2Cl)c1`, the AC50 is reported as 33.2 µM (active). With `CN(C)c1ccc(N=NS(=O)(=O)O)cc1` the outcome was “inactive”. In the case of `COC(=O)CC(=O)OC`, the outcome is reported as “inactive”. For `CCOC(=O)CC(CC(=O)OCC)(OC(C)=O)C(=O)OCC`, the outcome was “inactive”. With `CC(C)=CCCC(C)=CC=O` the outcome was “inactive”. `O=C(OC[C@H]1O[C@@H](OC(=O)c2cc(O)c(O)c(OC(=O)c3cc(O)c(O)c(O)c3)c2)[C@H](OC(=O)c2cc(O)c(O)c(OC(=O)c3cc(O)c(O)c(O)c3)c2)[C@@H](OC(=O)c2cc(O)c(O)c(OC(=O)c3cc(O)c(O)c(O)c3)c2)[C@@H]1OC(=O)c1cc(O)c(O)c(OC(=O)c2cc(O)c(O)c(O)c2)c1)c1cc(O)c(O)c(OC(=O)c2cc(O)c(O)c(O)c2)c1` was tested, and the AC50 was 2.92 µM (active). With `CC(C)=CCCC(C)CCO` (stereo unspecified) the outcome was “inactive”. For `CCCCCCCCO`, the outcome was “inactive”. In the case of `CC(C)=CCC/C(C)=C\CO`, the outcome is reported as “inactive”. In the case of `Clc1nc(Cl)c(Cl)c(Cl)c1Cl`, the outcome is reported as “inactive”. In the case of `CC(O)CN(CCN(CC(C)O)CC(C)O)CC(C)O` (stereo unspecified), the outcome is reported as “inactive”. With `CCc1cc(SCc2sc(-c3ccc(C(F)(F)F)cc3)nc2CN2CCN(c3ccc(OC)cc3)CC2)ccc1OCC(=O)O` the AC50 was 7.31 µM (active).

The compounds below were run on Transforming growth factor beta 1 (TGFb1), TGFB1 (gene 7040) (assay: BSK_KF3CT_TGFb1: BioMAP Diversity Plus: KF3CT Assay for Transforming growth factor beta 1 (TGFb1) Biomarker Activity (AID 2283072)). Details: primary human keratinocytes with fibroblasts; actives raise or lower the signal.
Summary of the method: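 TGF-b1 ELISA on a 24 h dosed co-culture of human keratinocytes and foreskin fibroblasts; cytotoxicity tracked in parallel cultures by SRB staining.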
With `Cc1c(-c2cccnc2)c2ccccc2n1CCCCC(=O)O` the outcome was “inactive”. `CC[C@H]1CC[C@H](NCc2cc3c(cc2OC)[C@H]2C[C@H]2C(=O)N3C)[C@H](c2ccccc2)N1` was tested, and the outcome was “inactive”. With `CCOCCOCCOCCO` the outcome was “inactive”. `Cn1c(=O)cc(Oc2ccc(F)cc2F)c2cnc(NCC(C)(C)O)nc21` was tested, and the outcome was “inactive”. With `CC[C@H](C)C(=O)O[C@H]1C[C@@H](C)C=C2C=C[C@H](C)[C@H](CC[C@@H]3C[C@@H](O)CC(=O)O3)[C@H]21` the AC50 was 33.3 µM (active). In the case of `CCN(C(=O)c1cc(C)cc(OC[C@H](C)Nc2ccncc2)c1)C(C)C`, the outcome is reported as “inactive”. For `Cc1ccc(S(=O)(=O)O)cc1C`, the outcome was “inactive”. `C[C@](N)(Cc1ccc(O)c(O)c1)C(=O)O` was tested, and the outcome was “inactive”. In the case of `CC(C)CCCCCCOC(=O)c1ccc(C(=O)OCCCCCCC(C)C)c(C(=O)OCCCCCCC(C)C)c1`, the outcome is reported as “inactive”. With `O=C(O)CCN(C1(C(=O)NO)CCCC1)S(=O)(=O)c1ccc(Oc2ccc(F)cc2)cc1` the outcome was “inactive”. In the case of `CC(C)CCCCCCCOC(=O)CCCCC(=O)OCCCCCCCC(C)C`, the outcome is reported as “inactive”. In the case of `CNCc1ccc(NC(=O)c2c[nH]c3c2C(=O)CCC3)cc1`, the outcome is reported as “inactive”. With `Cc1ccc(N)cc1O` the outcome was “inactive”. In the case of `Cc1[nH]cnc1C[C@H]1CCc2c(C)c3ccccc3n2C1=O`, the outcome is reported as “inactive”. With `CCCCC(CC)COC(=O)c1ccc(C(=O)OCC(CC)CCCC)cc1` (stereo unspecified) the outcome was “inactive”. `CC(C)CC(C)(O)C#CC(C)(O)CC(C)C` (stereo unspecified) was tested, and the outcome was “inactive”. With `O=C(O)CC(O)C(=O)O` (stereo unspecified) the outcome was “inactive”. `COc1cccc(-c2ccc(/C=C\CN3CCCCCC3)cc2Cl)c1` was tested, and the AC50 was 33.3 µM (active). With `CN(C)c1ccc(N=NS(=O)(=O)O)cc1` the outcome was “inactive”. For `COC(=O)CC(=O)OC`, the outcome was “inactive”. With `CCOC(=O)CC(CC(=O)OCC)(OC(C)=O)C(=O)OCC` the outcome was “inactive”. `CC(C)=CCCC(C)=CC=O` was tested, and the outcome was “inactive”. With `O=C(OC[C@H]1O[C@@H](OC(=O)c2cc(O)c(O)c(OC(=O)c3cc(O)c(O)c(O)c3)c2)[C@H](OC(=O)c2cc(O)c(O)c(OC(=O)c3cc(O)c(O)c(O)c3)c2)[C@@H](OC(=O)c2cc(O)c(O)c(OC(=O)c3cc(O)c(O)c(O)c3)c2)[C@@H]1OC(=O)c1cc(O)c(O)c(OC(=O)c2cc(O)c(O)c(O)c2)c1)c1cc(O)c(O)c(OC(=O)c2cc(O)c(O)c(O)c2)c1` the AC50 was 3.09 µM (active). With `CC(C)=CCCC(C)CCO` (stereo unspecified) the outcome was “inactive”. For `CCCCCCCCO`, the outcome was “inactive”. `Clc1nc(Cl)c(Cl)c(Cl)c1Cl` was tested, and the outcome was “inactive”. With `CC(O)CN(CCN(CC(C)O)CC(C)O)CC(C)O` (stereo unspecified) the outcome was “inactive”. For `CCc1cc(SCc2sc(-c3ccc(C(F)(F)F)cc3)nc2CN2CCN(c3ccc(OC)cc3)CC2)ccc1OCC(=O)O`, the AC50 was 4.39 µM (active).
